This passage reports outcome and AC50 results from PubChem BioAssay (EPA / NIEHS).

Calls of active or inactive are those of the source. Rule for the calls: active = hit-call score of the fitted dose curve at least 0.9, where 1 is the maximum; inactive = score below 0.9.

The AC50 is the concentration giving half of the maximal activity seen.

The nature of this assay: CCTE_Shafer_MEA_acute_burst_duration_mean: CCTE's Neural Acute Assay for Mean Burst Duration, Shafer Lab (AID 2284014). The protocol: CCTE_Shafer_MEA_acute assay is conducted using Axion Biosystems 48 well microelectrode array (MEA) plates and Maestro recording system. Each well of the MEA plate contains a grid of 16 microelectrodes embedded in the culture surface. Electrically active cells, such as neurons, can be cultured over the electrodes, and electrical activity in these cells can be recorded extracellularly. The spontaneous firing of neurons is captured from each electrode on a microsecond timescale providing both temporally and spatially precise data. […] The CCTE_Shafer_MEA_acute assay uses primary cultures of rat cortical neurons. As these cultures mature over time, neural networks develop functional activity and form cohesive networks in which electrical activity can be highly coordinated. Baseline 40-minute recordings are made on days post-plating 13 or 15, followed by a secondary 40-minute recording after chemical exposure.CCTE_Shafer_MEA_acute_burst_duration_mean is a component of the CCTE_Shafer_MEA_acute assay. It measures the average time from the first spike (action potential firing) to the last spike in a single-electrode burst (temporally-clustered group of spikes) during a recording in a microelectrode array (MEA) using Axion Biosystems Maestro 768 channel amplifier with the AxIS adaptive spike detector. The recordings before and after chemical treatment are used to calculate a percent change in the mean burst duration in each well.Data from the assay component CCTE_Shafer_MEA_acute_burst_duration_mean was analyzed into 1 assay endpoint. This assay endpoint, CCTE_Shafer_MEA_acute_burst_duration_mean, was analyzed in the negative analysis fitting direction relative to DMSO as the negative control and baseline of activity. Using a type of functional reporter, gain or loss-of-signal activity can be used to understand electrical activity.
Spontaneous activity in the cortical cultures was recorded using an Axion Biosystems Maestro 768 channel amplifier and Axion Integrated Studios (AxIS) v1.8 (or later) software. The amplifier recorded from all channels simultaneously (gain = 1200 x; sampling rate = 12.5 kHz/channel): raw signals were filtered with a Butterworth band-pass filter (300-5000 Hz), which filters out slower local field potentials leaving only fast potentials, i.e., "spikes", arising from extracellular currents associated with action potentials (Pine 2006; Wheeler and Nam 2011). On-line spike detection of filtered signals was conducted with the AxIS adaptive spike detector, using a threshold of 8x the root mean squared (rms) noise on each channel. Any electrodes with rms noise levels greater than 5 uV were grounded (e.g., no data were recorded). Once grounded, an electrode was grounded for the duration of the experiment. All recordings were conducted at 37 C. Wells were deemed usable if on the day of the exposure >/= 10 electrodes were active (defined as >/= 5 spikes/min). On DIV 13 or 15, a minimum of three wells from one cortical culture preparation were treated with each compound (0.03-40 uM). Prior to recording baseline activity, each mwMEA plate was placed in the Maestro at 37 C and allowed to sit for 20 min while firing rates stabilized. Baseline activity (40 min) was recorded before the addition of each compound. An additional 40 min of spontaneous activity was recorded in the presence of each compound. Changes in network parameters relative to baseline were assessed following compound treatment.
Consider `COc1ccccc1Oc1c(NS(=O)(=O)c2ccc(C(C)(C)C)cc2)nc(-c2ncccn2)nc1OCCO`, for which the outcome was inactive.

As to `CN(C)Cc1cc(C(C)(C)C)c(O)c(C(C)(C)C)c1`, the compound was classed as inactive.

For the compound `COc1cc(CNC(=O)CCCC/C=C/C(C)C)ccc1O`, the result was inactive.

`CNCCC(Oc1ccc(C(F)(F)F)cc1)c1ccccc1` (stereo unspecified): the outcome was inactive.

In the case of `CC1(C)S[C@@H]2[C@H](NC(=O)[C@H](N)c3ccccc3)C(=O)N2[C@H]1C(=O)O`, the call was inactive.

Take `O=[N+]([O-])c1cc(S(=O)(=O)Nc2ccccc2)ccc1Nc1ccccc1`: the result was inactive.

With `NC(N)=Nc1nc(CSCCC(N)=NS(N)(=O)=O)cs1`, the result was inactive.

Take `CN(C)C(=O)C(CCN1CCC(O)(c2ccc(Cl)cc2)CC1)(c1ccccc1)c1ccccc1`: the concentration at half-maximal activity (AC50) was 0.147 µM (active).

Turning to `COc1ccc(C(=O)c2ccccc2O)c(O)c1`, the result was inactive.

For `C1CN(CCOCCN2CCOCC2)CCO1`, the compound was classed as inactive.

With `CC[N+](CC)(CC(=O)Nc1c(C)cccc1C)Cc1ccccc1` (tested in a mixture with another compound), the result was inactive.

As to `CC1(C)S[C@@H]2[C@H](NC(=O)[C@H](N)c3ccc(O)cc3)C(=O)N2[C@H]1C(=O)O`, the outcome was inactive.

For the compound `CN(C)CCC(c1ccc(Cl)cc1)c1ccccn1` (stereo unspecified), the outcome was inactive.

Consider `CCC[Si](OC(C)=O)(OC(C)=O)OC(C)=O`, for which the outcome was inactive.

As for `CC(C)C1OCCN1CCOC(=O)NCCCCCCNC(=O)OCCN1CCOC1C(C)C` (stereo unspecified), the call was inactive.

On to `Cc1c(C(N)=O)cc([N+](=O)[O-])cc1[N+](=O)[O-]`, for which the outcome was inactive.
